One compound from ChEMBL document CHEMBL1961873, “Compounds: GSK PKIS; Assays: Nanosyn kinase panel” (2012) can be followed below.

Experiment [1] deals with Sphingosine kinase 1 (Homo sapiens) (UniProt Q9NYA1). Conditions: at 1 µM.
The target of experiment [2] is T1, Sphingosine kinase 2 (Homo sapiens) (UniProt Q9NRA0).
T1 sequence (whole entry): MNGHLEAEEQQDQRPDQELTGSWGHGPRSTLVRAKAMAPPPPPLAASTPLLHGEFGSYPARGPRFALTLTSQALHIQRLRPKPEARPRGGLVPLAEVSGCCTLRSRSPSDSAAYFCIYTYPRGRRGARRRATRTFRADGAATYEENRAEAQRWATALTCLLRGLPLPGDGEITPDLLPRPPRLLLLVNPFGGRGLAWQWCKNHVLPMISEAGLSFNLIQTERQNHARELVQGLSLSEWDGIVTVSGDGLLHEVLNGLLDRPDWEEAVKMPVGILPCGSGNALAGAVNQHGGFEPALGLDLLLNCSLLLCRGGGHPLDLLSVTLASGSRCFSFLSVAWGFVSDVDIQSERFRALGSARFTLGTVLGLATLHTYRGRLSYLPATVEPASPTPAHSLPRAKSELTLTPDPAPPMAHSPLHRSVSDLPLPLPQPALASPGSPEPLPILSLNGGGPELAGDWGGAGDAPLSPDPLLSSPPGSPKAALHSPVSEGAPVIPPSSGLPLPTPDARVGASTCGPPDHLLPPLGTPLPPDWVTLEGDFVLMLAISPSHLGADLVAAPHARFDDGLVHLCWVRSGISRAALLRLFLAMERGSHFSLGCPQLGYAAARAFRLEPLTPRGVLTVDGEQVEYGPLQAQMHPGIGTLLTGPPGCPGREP
Conditions: at 0.1 µM.

Experiment [3] concerns the target T1, Sphingosine kinase 2 (Homo sapiens). Conditions: at 1 µM.
The target of experiment [4] is Casein kinase II subunit alpha (Homo sapiens) (UniProt P68400). Conditions: at 0.1 µM.
For experiment [5] the target is unchanged. Conditions: at 1 µM.
Experiment [6] has as its target T2, Inhibitor of nuclear factor kappa-B kinase subunit alpha (Homo sapiens) (UniProt O15111).
T2 sequence (whole entry): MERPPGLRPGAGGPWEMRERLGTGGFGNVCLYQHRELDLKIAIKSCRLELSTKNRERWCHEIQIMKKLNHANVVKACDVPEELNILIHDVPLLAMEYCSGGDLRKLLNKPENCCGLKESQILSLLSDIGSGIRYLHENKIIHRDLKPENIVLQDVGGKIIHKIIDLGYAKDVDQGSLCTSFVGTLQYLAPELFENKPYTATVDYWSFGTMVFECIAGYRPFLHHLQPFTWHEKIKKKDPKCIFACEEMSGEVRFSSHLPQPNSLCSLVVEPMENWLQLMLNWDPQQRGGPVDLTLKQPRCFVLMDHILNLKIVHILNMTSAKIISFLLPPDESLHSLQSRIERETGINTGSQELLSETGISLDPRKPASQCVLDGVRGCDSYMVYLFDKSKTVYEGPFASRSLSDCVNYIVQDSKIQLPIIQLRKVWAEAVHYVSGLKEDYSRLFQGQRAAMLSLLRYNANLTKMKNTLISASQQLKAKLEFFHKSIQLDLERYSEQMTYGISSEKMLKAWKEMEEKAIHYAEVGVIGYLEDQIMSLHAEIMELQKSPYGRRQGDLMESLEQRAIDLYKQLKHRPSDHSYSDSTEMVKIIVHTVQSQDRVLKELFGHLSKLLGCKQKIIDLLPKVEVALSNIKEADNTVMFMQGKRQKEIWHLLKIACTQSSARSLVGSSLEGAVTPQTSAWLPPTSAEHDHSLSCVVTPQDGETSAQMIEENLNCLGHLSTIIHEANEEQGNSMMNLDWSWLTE
Conditions: at 0.1 µM.

In experiment [7] the target is T2, Inhibitor of nuclear factor kappa-B kinase subunit alpha (Homo sapiens). Conditions: at 1 µM.
In experiment [8] the target is T3, Inhibitor of nuclear factor kappa-B kinase subunit beta (Homo sapiens) (UniProt O14920).
T3 sequence (whole entry): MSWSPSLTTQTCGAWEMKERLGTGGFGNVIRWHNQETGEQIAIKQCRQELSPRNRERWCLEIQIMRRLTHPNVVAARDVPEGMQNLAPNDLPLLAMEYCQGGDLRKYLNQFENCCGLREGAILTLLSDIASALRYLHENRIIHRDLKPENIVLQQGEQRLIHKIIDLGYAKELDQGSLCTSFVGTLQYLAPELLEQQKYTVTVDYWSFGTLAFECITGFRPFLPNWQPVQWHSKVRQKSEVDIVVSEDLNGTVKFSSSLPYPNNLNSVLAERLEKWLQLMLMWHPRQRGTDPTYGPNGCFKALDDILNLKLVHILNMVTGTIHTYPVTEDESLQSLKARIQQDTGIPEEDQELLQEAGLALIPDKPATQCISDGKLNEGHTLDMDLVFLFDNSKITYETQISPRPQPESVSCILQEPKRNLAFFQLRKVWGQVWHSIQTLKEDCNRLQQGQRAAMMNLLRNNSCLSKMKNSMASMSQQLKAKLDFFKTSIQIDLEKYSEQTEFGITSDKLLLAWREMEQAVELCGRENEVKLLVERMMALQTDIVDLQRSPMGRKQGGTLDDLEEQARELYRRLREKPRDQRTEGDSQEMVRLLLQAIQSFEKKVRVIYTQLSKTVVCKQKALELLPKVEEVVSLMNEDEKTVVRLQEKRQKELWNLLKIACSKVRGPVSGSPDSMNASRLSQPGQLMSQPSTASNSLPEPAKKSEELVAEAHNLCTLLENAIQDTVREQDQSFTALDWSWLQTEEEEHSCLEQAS
Conditions: at 0.1 µM.

The target of experiment [9] is T3, Inhibitor of nuclear factor kappa-B kinase subunit beta (Homo sapiens). Conditions: at 1 µM.
Experiment [10] addresses T4, Inhibitor of nuclear factor kappa-B kinase subunit epsilon (Homo sapiens) (UniProt Q14164).
T4 sequence (whole entry): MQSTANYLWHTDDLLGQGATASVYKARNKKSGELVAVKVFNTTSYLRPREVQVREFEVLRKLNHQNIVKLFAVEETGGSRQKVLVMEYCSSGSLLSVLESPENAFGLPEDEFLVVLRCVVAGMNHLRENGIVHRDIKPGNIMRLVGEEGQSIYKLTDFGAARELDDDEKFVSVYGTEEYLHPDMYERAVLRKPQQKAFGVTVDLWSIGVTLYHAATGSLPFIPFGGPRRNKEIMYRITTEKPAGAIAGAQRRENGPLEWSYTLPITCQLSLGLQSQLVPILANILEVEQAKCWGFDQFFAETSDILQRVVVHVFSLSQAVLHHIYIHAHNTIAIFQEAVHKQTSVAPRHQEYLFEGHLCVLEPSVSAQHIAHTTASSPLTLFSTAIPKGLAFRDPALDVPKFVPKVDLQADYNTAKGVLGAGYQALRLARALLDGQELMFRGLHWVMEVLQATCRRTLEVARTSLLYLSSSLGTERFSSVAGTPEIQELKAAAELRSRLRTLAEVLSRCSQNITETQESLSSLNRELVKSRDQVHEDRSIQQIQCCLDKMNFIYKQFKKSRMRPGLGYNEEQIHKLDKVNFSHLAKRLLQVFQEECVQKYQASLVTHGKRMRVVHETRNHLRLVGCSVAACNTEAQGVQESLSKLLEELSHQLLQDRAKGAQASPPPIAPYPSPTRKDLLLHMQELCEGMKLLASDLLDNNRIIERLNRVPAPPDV
Conditions: at 0.1 µM.

Experiment [11] concerns the target T4, Inhibitor of nuclear factor kappa-B kinase subunit epsilon (Homo sapiens). Conditions: at 1 µM.
In experiment [12] the target is T5, Serine/threonine-protein kinase Nek1 (Homo sapiens) (UniProt Q96PY6).
T5 sequence (whole entry): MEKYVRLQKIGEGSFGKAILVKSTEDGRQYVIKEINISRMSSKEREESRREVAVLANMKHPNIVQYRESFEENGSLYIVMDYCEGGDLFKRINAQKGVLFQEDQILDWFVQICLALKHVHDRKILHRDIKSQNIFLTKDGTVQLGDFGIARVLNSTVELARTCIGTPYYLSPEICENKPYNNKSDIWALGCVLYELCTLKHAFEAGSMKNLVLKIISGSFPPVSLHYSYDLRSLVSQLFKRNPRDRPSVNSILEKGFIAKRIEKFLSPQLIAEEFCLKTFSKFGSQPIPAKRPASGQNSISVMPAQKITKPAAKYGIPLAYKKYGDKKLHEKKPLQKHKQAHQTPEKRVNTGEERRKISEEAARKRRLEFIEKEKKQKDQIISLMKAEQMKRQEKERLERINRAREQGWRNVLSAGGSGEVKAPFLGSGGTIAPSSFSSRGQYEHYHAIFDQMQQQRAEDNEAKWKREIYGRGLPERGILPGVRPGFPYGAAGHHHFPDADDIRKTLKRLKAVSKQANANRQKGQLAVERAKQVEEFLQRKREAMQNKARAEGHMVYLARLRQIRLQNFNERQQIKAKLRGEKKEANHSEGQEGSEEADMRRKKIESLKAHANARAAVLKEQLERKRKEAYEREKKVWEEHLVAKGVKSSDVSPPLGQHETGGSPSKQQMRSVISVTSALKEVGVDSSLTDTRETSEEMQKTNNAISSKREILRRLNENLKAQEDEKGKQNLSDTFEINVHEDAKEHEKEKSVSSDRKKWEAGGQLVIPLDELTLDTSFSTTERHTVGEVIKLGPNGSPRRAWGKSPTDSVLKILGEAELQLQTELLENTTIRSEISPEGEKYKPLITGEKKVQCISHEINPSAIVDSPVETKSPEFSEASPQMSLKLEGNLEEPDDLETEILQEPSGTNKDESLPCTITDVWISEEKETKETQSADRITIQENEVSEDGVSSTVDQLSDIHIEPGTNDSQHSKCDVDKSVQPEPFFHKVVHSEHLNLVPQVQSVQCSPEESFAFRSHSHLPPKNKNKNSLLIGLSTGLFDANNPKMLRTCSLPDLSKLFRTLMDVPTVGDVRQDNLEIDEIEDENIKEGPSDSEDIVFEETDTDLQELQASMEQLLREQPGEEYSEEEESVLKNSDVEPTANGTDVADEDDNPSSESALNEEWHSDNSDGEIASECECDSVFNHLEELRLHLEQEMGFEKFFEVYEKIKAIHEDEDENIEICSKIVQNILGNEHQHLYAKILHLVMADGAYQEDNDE
Conditions: at 0.1 µM.

Experiment [13] concerns the target T5, Serine/threonine-protein kinase Nek1 (Homo sapiens). Conditions: at 1 µM.
For experiment [14], the target named is T6, Serine/threonine-protein kinase Nek2 (Homo sapiens) (UniProt P51955).
T6 sequence (whole entry): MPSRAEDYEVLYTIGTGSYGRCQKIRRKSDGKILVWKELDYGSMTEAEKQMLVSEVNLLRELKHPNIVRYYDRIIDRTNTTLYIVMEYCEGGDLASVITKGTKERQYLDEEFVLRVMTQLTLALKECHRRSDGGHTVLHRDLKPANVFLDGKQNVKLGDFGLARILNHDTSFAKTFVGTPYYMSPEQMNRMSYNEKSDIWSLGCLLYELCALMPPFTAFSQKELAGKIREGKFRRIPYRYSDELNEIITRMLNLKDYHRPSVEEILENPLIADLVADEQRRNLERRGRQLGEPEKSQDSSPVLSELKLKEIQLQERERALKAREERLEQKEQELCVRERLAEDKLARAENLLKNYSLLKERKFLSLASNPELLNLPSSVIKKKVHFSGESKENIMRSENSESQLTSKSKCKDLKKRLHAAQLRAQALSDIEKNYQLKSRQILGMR
Conditions: at 0.1 µM.

The target in experiment [15] is T6, Serine/threonine-protein kinase Nek2 (Homo sapiens). Conditions: at 1 µM.
Experiment [16] addresses Serine/threonine-protein kinase Nek6 (Homo sapiens) (UniProt Q9HC98). Conditions: at 0.1 µM.
For experiment [17] the target is unchanged. Conditions: at 1 µM.
In experiment [18] the target is Serine/threonine-protein kinase Nek7 (Homo sapiens) (UniProt Q8TDX7). Conditions: at 0.1 µM.
The target is the same in experiment [19]. Conditions: at 1 µM.
The target in experiment [20] is T7, Serine/threonine-protein kinase Nek9 (Homo sapiens) (UniProt Q8TD19).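 Further: reported value is the mean percent inhibition of NEK9.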
T7 sequence (whole entry): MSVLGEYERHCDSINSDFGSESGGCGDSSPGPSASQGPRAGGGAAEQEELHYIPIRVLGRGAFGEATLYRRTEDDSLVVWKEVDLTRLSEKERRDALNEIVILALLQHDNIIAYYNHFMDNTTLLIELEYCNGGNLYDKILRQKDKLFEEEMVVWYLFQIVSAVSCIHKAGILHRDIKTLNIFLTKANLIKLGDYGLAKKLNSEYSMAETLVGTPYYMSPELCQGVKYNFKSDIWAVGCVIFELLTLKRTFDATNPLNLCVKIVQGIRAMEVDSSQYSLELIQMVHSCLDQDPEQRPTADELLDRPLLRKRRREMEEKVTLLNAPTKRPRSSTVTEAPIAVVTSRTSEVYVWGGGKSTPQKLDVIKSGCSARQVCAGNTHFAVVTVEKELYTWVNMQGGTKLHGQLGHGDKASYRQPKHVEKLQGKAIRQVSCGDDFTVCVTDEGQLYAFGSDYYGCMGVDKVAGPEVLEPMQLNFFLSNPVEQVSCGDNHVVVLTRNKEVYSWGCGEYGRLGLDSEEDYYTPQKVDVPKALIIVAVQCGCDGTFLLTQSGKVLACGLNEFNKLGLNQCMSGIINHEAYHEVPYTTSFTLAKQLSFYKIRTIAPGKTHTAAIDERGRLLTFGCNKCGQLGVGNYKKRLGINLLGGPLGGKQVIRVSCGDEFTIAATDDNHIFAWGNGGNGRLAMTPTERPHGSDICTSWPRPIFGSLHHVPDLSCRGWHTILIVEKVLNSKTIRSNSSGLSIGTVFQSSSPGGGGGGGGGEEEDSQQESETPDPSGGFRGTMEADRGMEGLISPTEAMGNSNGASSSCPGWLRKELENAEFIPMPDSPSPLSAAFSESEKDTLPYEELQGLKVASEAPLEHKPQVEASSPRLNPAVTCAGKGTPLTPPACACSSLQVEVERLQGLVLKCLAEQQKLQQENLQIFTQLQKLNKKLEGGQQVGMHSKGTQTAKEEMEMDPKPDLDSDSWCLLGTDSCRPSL
Conditions: at 0.1 µM.

Molecules are shown by their SMILES.

Sequence of Serine/threonine-protein kinase Nek6 (Homo sapiens) (Q9HC98 whole entry): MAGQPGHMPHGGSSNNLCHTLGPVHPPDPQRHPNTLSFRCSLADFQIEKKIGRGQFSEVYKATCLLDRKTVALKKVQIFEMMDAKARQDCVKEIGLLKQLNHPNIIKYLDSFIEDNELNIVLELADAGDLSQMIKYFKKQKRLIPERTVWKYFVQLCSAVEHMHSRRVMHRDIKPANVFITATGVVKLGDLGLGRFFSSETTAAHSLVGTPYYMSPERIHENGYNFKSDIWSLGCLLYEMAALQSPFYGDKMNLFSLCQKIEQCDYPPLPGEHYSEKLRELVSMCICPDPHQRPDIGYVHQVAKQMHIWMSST
Sequence of Casein kinase II subunit alpha (Homo sapiens) (P68400 whole entry, looked up): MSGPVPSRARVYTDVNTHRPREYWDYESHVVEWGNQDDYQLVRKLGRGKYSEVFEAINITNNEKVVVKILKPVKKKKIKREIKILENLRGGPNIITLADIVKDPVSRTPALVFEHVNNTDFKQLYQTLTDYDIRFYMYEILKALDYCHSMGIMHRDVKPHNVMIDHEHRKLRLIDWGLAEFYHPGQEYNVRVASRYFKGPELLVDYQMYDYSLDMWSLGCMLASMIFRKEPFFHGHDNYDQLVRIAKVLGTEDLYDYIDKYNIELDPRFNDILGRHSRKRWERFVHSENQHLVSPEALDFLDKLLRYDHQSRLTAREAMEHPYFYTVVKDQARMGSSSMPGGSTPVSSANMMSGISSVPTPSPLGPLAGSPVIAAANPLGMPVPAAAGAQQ
Sequence of Serine/threonine-protein kinase Nek7 (Homo sapiens) (Q8TDX7 whole entry, looked up): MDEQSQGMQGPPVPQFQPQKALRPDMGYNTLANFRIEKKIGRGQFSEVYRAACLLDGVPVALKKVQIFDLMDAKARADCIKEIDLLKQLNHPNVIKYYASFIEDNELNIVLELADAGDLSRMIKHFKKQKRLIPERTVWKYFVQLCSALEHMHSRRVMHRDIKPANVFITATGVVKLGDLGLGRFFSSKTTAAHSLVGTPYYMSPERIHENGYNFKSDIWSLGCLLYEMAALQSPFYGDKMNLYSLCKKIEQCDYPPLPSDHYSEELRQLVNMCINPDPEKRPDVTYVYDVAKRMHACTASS
Sequence of Sphingosine kinase 1 (Homo sapiens) (Q9NYA1 whole entry): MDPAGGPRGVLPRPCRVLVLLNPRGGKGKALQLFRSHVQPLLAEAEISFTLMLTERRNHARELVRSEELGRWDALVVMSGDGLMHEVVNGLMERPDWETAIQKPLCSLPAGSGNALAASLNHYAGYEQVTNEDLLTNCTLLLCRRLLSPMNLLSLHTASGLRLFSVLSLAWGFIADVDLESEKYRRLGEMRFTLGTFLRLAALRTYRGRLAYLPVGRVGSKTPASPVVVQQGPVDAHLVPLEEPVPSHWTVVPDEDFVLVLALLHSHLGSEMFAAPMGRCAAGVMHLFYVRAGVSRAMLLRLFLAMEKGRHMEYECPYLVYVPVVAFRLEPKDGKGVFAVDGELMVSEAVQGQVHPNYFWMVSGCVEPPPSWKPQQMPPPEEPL

What is called inhibition is the drop in the measured response relative to a control, in per cent. Regarding `COc1ccc(-c2ccc3c(NC(=O)C4CC4)n[nH]c3n2)cc1`, the inhibition in experiment [1] was -0.43%; in experiment [2], -0.3%; in experiment [3], 1.99%; in experiment [4], 3.46%; in [5] it was 8.9%; in experiment [6] it was 9.58%. The inhibition in [7] was 7.37%; in experiment [8], 4.51%; in experiment [9], 4.44%; in [10] it was 6.37%; in experiment [11], -8.46%; in experiment [12] it was 0.44%. For the same compound, the inhibition turned out to be 2.1% in experiment [13]; 1.84% in experiment [14]; 1.4% in [15]; 2.4% in [16]; 3.26% in experiment [17]; 2.52% in [18]. Besides, the inhibition was 1.09% in experiment [19] and 4% in experiment [20].
